Test results: PubChem BioAssay AID2205 (University of Pittsburgh Molecular Library Screening Center, 2009)
Hit rate of the full screen: of about 200,000 compounds, about 1,600 (0.8%) were called active.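 How the source made its calls: active means plate Z-score above 3 for both tubulin-high and condensed-nucleus cell shares, with cell loss under 80%, at 10 µM; inactive means the rest, inconclusive results apart.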 The full list was thinned out, with actives kept by preference.

Experiment: tubulin staining increase by stabilizing compounds – imaging, high-content imaging, primary screen (AID 2205);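 on % tubulin-high responders: anti alpha tubulin signal scored within the nucleus-defined area of each cell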;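 on toxicity: 0% = mean cell density of plate MIN control wells and 100% = no cells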
Settings: HeLa tubulin immunostaining HCS, 24 h, at 10 µM; % Hoechst-high responders: measured here: nuclear condensation Hoechst responders, stronger effect = higher value, share of cells brighter than vehicle mean+2SD; % tubulin-high responders: stronger effect = higher value, share of cells brighter than vehicle mean+2SD; toxicity: measured here: cytotoxicity by cell density

SMILES | % Hoechst-high responders | % tubulin-high responders | toxicity
O=C(CCn1ccc([N+](=O)[O-])n1)Nc1nccs1 | 2.43% | 6.18% (inactive) | 8.86%
COc1ccc(/C=C/CN2CCN(Cc3ccc(C)cc3)C(CCO)C2)cc1 (centres undefined) | 2.01% | 6.04% (inactive) | 4.33%
S=C(NCc1ccc2c(c1)OCO2)NCc1ccco1 | 2% | 2.06% (inactive) | 3.56%
COc1ccc(CN(C)C(C)C(=O)NC2CCCc3ccccc32)cc1 (centres undefined) | 4.92% | 11.4% (active) | 14%
CC(/C=N/NC(=O)c1ccncc1)=C\c1ccco1 | 2.03% | 3.19% (inactive) | 5.26%
O=C(/C=C/c1ccc(Cl)c([N+](=O)[O-])c1)c1cccnc1 | 0.942% | 1.22% (inactive) | 2.98%
Cc1onc(C(=O)NCc2ccc(F)cc2)c1[N+](=O)[O-] | 1.75% | 2.95% (inactive) | 6.2%
O=C(c1cnn(-c2ccc(Cl)cc2)c1)c1ccccc1O | 3.19% | 3.73% (inactive) | 2.4%
COC(=O)Cc1ccc(NC(=S)NCc2ccccc2)cc1 | 2.07% | 4.23% (inactive) | 9.97%
CCOC(=O)C1=C(C)Nc2nc3ccccc3n2C1c1cccs1 (centres undefined) | 2.61% | 1.67% (inactive) | 7.26%
Cc1nn(-c2ccccc2)c(-n2cccc2)c1C(=O)O | 3.22% | 2.89% (inactive) | 10.5%
CCC1(C(=O)c2ccccc2)C(c2cccc([N+](=O)[O-])c2)C1(C(=O)OC)C(=O)OC (centres undefined) | 2.35% | 3.4% (inactive) | 3.29%
CC(C)C(=O)Nc1cccc(NC(=S)NC(=O)C(c2ccccc2)c2ccccc2)c1 | 44% | 30.3% (active) | 36.2%
COc1ccccc1C(c1nnnn1CC1CCCO1)N1CCN(c2ccccc2)CC1 (centres undefined) | 1.03% | 3.39% (inactive) | 0.528%
CCc1ccc(-n2c(=S)sc3c(=O)n(-c4ccccc4OC)c(=S)[nH]c32)cc1 | 2.26% | 4.15% (inactive) | 6.79%
COc1ccc(NC(=O)CSc2nnc(-c3ccccc3F)n2C2CC2)cc1S(N)(=O)=O | 2.54% | 1.8% (inactive) | 10.7%
CSc1nc(N(C)NC(=O)c2cccc(C)c2)c2ccccc2n1 | 33.9% | 13.4% (inactive) | 39.2%
CCC(=O)/C=C1\Sc2ccccc2N1CC | 0.853% | 4.83% (inactive) | 6.64%
COc1ccc(N2CCN(C(=O)C3CCN(S(=O)(=O)c4ccc(C)cc4)CC3)CC2)cc1 | 2.46% | 4.98% (inactive) | 9.28%
O=C(Nc1cccc(F)c1)c1ccc(S(=O)(=O)N2CCCC2)cc1 | 3.36% | 4.55% (inactive) | 7.13%
CCOC(=O)Cc1ncccc1C(=O)Nc1ccc(OC)cc1 | 2.23% | 3.2% (inactive) | 5.66%
O=C(CSc1ccc2nnc(-c3ccccc3)n2n1)N1CCCc2ccccc21 | 4.1% | 2.62% (inactive) | 12.3%
Cc1cccc(C)c1NC(=O)C(c1ccccc1)N1CC(=O)Nc2ccccc21 (centres undefined) | 2.09% | 3.96% (inactive) | 8.51%
